Test results: PubChem BioAssay AID1159580 (chemical genetic matrix, 2015)
The whole screen tested about 5,500 compounds, of which about 2,000 (36%) were called active. Not shown: some 18% with an inconclusive outcome. Cut-off read from the data, not from the text of the source: active = normalized growth mostly below about 0.91 (no sharp cut-off); inconclusive = no clear call, values can overlap the other calls; inactive = mostly above about 0.92. This is one part of the list.

Assay: chemical genetic growth profiling, strain panel (AID 1159580);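 note: tested at 20 µM; growth read once vehicle control cultures reached saturation at 30 °C; 1 = growth at the plate median or of vehicle wells; lower values mean less growth of the strain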
Details: S. cerevisiae deletion strains, growth OD
[1] = locus YAL013W, strain DEP1, active compounds read low
[2] = locus YBR229C, strain ROT2, active compounds read low
[3] = locus YDL101C, strain DUN1, active compounds read low
[4] = locus YDR150W, strain NUM1, active compounds read low
[5] = locus YEL061C, strain CIN8, active compounds read low
[6] = locus YGR078C, strain PAC10, active compounds read low
[7] = locus YHR030C, strain SLT2, active compounds read low
[8] = locus YHR087W, strain rtc3, active compounds read low
[9] = locus YJR043C, strain POL32, active compounds read low
[10] = locus YJR075W, strain HOC1, active compounds read low
[11] = locus YLR039C, strain RIC1, active compounds read low
[12] = locus YLR058C, strain SHM2 (second series), active compounds read low
[13] = locus YLR085C, strain ARP6, active compounds read low
[14] = locus YLR262C, strain YPT6, active compounds read low
[15] = locus YML094W, strain GIM5, active compounds read low
[16] = locus YMR219W, strain ESC1, active compounds read low
[17] = locus YMR263W, strain SAP30, active compounds read low
[18] = locus YNL153C, strain GIM3, active compounds read low
[19] = locus YNL298W, strain CLA4 (second series), active compounds read low
[20] = locus YNL322C, strain KRE1, active compounds read low
[21] = locus YNR030W, strain Alg12, active compounds read low
[22] = locus YPL055C, strain LGE1, active compounds read low
[23] = locus YPL241C, strain CIN2, active compounds read low
[24] = locus YPR135W, strain CTF4, active compounds read low

Measured: normalized growth

O=C(c1ccccc1)C1CCN(c2ccc(C(F)(F)F)cc2[N+](=O)[O-])CC1
inactive: [1] 0.995 | [2] 1.01 | [3] 0.995 | locus YDL134C, strain PPH21, active compounds read low 1.01 | [4] 1 | [5] 1 | [6] 0.982 | [7] 1.02 | [8] 0.98 | [9] 1 | [10] 0.946 | [11] 1.02 | [12] 0.997 | [13] 0.953 | [14] 1.01 | [15] 1.01 | [16] 0.996 | [17] 0.998 | locus YMR307W, strain GAS1, active compounds read low 0.991 | [18] 0.991 | [19] 1.02 | [20] 1.01 | [21] 1.04 | [22] 0.999 | [23] 0.931 | [24] 0.978

O=[N+]([O-])c1cc(C(F)(F)F)ccc1N1CCN(CCO)CC1
inactive: [1] 0.995 | [2] 0.987 | [3] 0.989 | [4] 1 | [5] 0.993 | [6] 0.977 | [7] 0.953 | [8] 1.03 | locus YJL187C, strain SWE1, active compounds read low 1 | [9] 0.991 | [10] 0.986 | [11] 0.978 | [12] 0.982 | [13] 0.981 | [14] 0.97 | [15] 0.992 | [16] 0.997 | [17] 0.937 | [18] 0.99 | [19] 0.941 | [20] 0.982 | [21] 0.943 | locus YOL006C, strain TOP1, active compounds read low 0.941 | [22] 1.03 | [23] 0.974 | [24] 0.893

Cc1c(Cl)cccc1NC(=S)N1CCCN(c2nc3ccc(Cl)cc3s2)CC1
active: [7] 0.625 | locus YLR113W, strain HOG1, active compounds read low 0.794 | locus YPL256C, strain CLN2, active compounds read low 0.772
inactive: locus YAR019C, strain CDC15, active compounds read low 0.977 | locus YBL105C, strain PKC1, active compounds read low 0.977 | locus YBR135W, strain CKS1, active compounds read low 0.983 | locus YBR136W, strain MEC1, active compounds read low 0.979 | locus YBR160W, strain CDC28, active compounds read low 0.978 | locus YDL017W, strain CDC7, active compounds read low 0.972 | locus YDL028C, strain MPS1, active compounds read low 0.978 | [3] 0.965 | locus YDL108W, strain KIN28, active compounds read low 0.983 | locus YDL132W, strain cdc53, active compounds read low 0.99 | locus YDL214C, strain PRR2, active compounds read low 0.97 | locus YDR052C, strain DBF4, active compounds read low 0.986 | locus YDR054C, strain cdc34, active compounds read low 0.975 | locus YDR226W, strain ADK1, active compounds read low 0.984 | locus YDR477W, strain SNF1, active compounds read low 0.933 | locus YER123W, strain YCK3, active compounds read low 0.936 | locus YER133W, strain GLC7, active compounds read low 0.941 | locus YFL009W, strain cdc4, active compounds read low 0.98 | locus YFL029C, strain CAK1, active compounds read low 0.968 | locus YFR003C, strain YPI1, active compounds read low 0.985 | locus YFR019W, strain FAB1, active compounds read low 1.01 | locus YFR028C, strain CDC14, active compounds read low 0.98 | locus YGR040W, strain KSS1, active compounds read low 0.937 | locus YGR052W, strain FMP48, active compounds read low 0.975 | locus YGR092W, strain DBF2, active compounds read low 0.722 | locus YHR079C, strain IRE1, active compounds read low 0.7 | locus YHR082C, strain KSP1, active compounds read low 1.06 | locus YHR205W, strain SCH9, active compounds read low 0.97 | locus YIL147C, strain SLN1, active compounds read low 0.981 | locus YJL095W, strain BCK1, active compounds read low 0.863 | locus YJL128C, strain PBS2, active compounds read low 0.957 | locus YJL157C, strain FAR1, active compounds read low 0.897 | locus YJR016C, strain ILV3, active compounds read low 0.978 | locus YJR066W, strain TOR1 (second series), active compounds read low 0.84 | locus YJR066W, strain TOR1, active compounds read low 0.947 | locus YKL048C, strain ELM1, active compounds read low 0.97 | locus YKL067W, strain YNK1, active compounds read low 0.947 | locus YKL101W, strain HSL1, active compounds read low 0.963 | locus YKL193C, strain SDS22, active compounds read low 0.978 | locus YKL203C, strain TOR2, active compounds read low 0.974 | locus YLR133W, strain CKI1, active compounds read low 0.941 | locus YLR403W, strain SFP1, active compounds read low 0.898 | locus YML070W, strain DAK1, active compounds read low 0.972 | locus YMR001C, strain CDC5, active compounds read low 0.982 | locus YMR205C, strain PFK2 (second series), active compounds read low 0.971 | locus YMR277W, strain FCP1, active compounds read low 0.976 | locus YNL006W, strain LST8, active compounds read low 0.963 | locus YNL020C, strain ARK1, active compounds read low 0.909 | locus YNL161W, strain CBK1, active compounds read low 0.986 | locus YNL183C, strain NPR1, active compounds read low 0.989 | locus YNL207W, strain RIO2, active compounds read low 0.976 | locus YNL222W, strain SSU72, active compounds read low 0.98 | locus YNL307C, strain MCK1 (second series), active compounds read low 0.951 | locus YOL078W, strain AVO1, active compounds read low 0.992 | locus YOL136C, strain PFK27, active compounds read low 0.942 | locus YOR061W, strain CKA2, active compounds read low 0.87 | locus YOR119C, strain RIO1, active compounds read low 0.974 | locus YOR231W, strain MKK1, active compounds read low 0.876 | locus YOR329C, strain SCD5, active compounds read low 0.974 | locus YPL031C, strain PHO85, active compounds read low 0.937 | locus YPL153C, strain RAD53, active compounds read low 0.908 | locus YPL204W, strain HRR25, active compounds read low 0.876 | locus YPL209C, strain IPL1, active compounds read low 0.978 | locus YPR025C, strain CCL1, active compounds read low 0.975 | locus YPR106W, strain ISR1, active compounds read low 0.981 | locus YPR111W, strain DBF20, active compounds read low 0.992 | strain NNK1, active compounds read low 0.984 | strain TSCII, active compounds read low 0.976
